Most compounds without a hit are left out; they make up all but 0.83% or so of the library.
SRC2 inh: inhibition of GAL4-SRC2 driven luciferase reporter, primary screen, SRC2 inhibitor project, cell-based, luminescence | Nuclear receptor coactivator 2 (Homo sapiens), Q15596 | HEK293 GAL4-SRC2 luciferase reporter | inhibition, % at 9 µM | 370,000 tested, 0.17% active | AID 651957, 2012;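 active means inhibition above the mean inhibition of all tested compounds plus 3 SD, set per campaign, cut at about 52% in these data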
NR2F2 inh: NR2F2 transcriptional activity inhibitors, primary screen, cell-based, luciferase reporter, HEK293T, luminescence | COUP transcription factor 2 (Homo sapiens), P24468 | HEK293T NGFI-A luciferase reporter | inhibition, % at 8.6 µM | 370,000 tested, 0.7% active | AID 686940, 2013;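 active means inhibition above a per-plate cutoff, mean inhibition of test wells between control levels plus 3 SD, cut at about 38% in these data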;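 further: cells cotransfected with COUP-TFII expression vector driving the NGFI-A reporter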
NCOA3 inh: SRC3 coactivator transcriptional activity inhibitors, primary screen, cell-based, luminescence | inhibition, % at 3.6 µM | 360,000 tested, 0.17% active | HEK293 GAL4-SRC3 luciferase reporter;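 active means inhibition above a per-campaign cutoff, the mean of all compounds plus 3 SD, cut at about 60% in these data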;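 further: higher means less SRC3-driven luciferase light from the GAL4 reporter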
Target sequence (Q9Y6Q9 whole entry, looked up, the tested form may be a part): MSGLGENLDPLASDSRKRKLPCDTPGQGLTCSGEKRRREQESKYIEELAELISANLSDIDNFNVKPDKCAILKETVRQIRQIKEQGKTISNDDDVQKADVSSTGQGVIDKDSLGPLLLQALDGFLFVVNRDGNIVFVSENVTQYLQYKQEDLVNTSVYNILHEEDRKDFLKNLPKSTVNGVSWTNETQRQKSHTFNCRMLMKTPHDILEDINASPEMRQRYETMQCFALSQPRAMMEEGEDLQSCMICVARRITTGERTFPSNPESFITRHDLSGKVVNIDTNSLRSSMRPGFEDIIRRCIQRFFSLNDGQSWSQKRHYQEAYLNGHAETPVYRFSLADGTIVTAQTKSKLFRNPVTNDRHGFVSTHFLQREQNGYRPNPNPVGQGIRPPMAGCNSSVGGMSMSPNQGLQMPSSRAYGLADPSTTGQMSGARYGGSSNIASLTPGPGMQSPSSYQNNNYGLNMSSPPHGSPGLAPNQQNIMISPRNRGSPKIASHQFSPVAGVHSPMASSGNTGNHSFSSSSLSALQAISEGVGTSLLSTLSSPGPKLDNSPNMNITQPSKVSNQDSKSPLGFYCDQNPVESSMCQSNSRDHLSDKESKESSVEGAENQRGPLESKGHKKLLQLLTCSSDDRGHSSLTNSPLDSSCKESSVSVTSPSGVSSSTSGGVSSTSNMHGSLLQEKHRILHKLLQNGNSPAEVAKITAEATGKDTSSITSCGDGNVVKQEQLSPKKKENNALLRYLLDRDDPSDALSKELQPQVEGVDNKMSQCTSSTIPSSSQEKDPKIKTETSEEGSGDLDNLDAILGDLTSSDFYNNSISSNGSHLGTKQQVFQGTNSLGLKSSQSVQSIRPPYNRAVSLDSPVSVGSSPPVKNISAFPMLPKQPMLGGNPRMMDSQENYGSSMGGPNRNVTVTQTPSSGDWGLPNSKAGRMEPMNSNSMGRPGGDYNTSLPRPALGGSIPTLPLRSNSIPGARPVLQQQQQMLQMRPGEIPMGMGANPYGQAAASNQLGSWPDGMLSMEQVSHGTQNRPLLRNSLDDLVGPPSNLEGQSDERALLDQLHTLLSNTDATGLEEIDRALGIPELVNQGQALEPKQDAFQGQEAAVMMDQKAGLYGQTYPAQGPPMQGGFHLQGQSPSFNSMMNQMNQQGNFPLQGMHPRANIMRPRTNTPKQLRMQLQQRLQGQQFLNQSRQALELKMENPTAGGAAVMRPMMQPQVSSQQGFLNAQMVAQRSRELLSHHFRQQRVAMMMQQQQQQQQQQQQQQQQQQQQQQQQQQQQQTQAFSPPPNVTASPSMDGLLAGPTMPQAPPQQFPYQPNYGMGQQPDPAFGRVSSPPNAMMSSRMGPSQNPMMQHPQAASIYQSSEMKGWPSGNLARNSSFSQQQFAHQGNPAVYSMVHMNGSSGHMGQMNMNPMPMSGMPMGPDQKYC
NCOA1 inh: SRC1 coactivator transcriptional activity inhibitors, primary screen, cell-based, luminescence. AID 588354, 2011. inhibition, % at 3.6 µM. Nuclear receptor coactivator 1 (Homo sapiens), Q15788. 360,000 tested, 0.12% active. HEK293 GAL4-SRC1 luciferase reporter;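 active means inhibition above the campaign mean plus 3 SD, with each screening campaign given its own cutoff, cut at about 60% in these data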
NR5A2 inv ag: LRH-1 (NR5A2) inverse agonists, primary screen, cell-based, luminescence, HEK293T, StAR-luciferase reporter. Nuclear receptor subfamily 5 group A member 2 (Homo sapiens), O00482. LRH-1 transfected, 24 h. inhibition, % at 3.6 µM. 360,000 tested, 0.13% active;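 active means inhibition above the mean inhibition of all tested compounds plus 3 SD, cut at about 73% in these data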
Gal4-VP16 ctr: Gal4-VP16 luciferase reporter inhibitors, counter-screen for COUP-TFII antagonist project, cell-based, luminescence, HEK293; shares compounds with NR2F2 inh; inhibition, % at 8.5 µM; 2,500 tested, 25% active; in the data active means inhibition above about 13%
NR2F2 inh conf: NR2F2 transcriptional activity inhibitors, confirmation, cell-based, luciferase reporter, HEK293, triplicate | shares compounds with NR2F2 inh | HEK293 NGFI-A luciferase reporter, luminescence | inhibition, % at 8.5 µM | 2,500 tested, 45% active;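 active means mean inhibition over three repeats above a set limit taken from the earlier primary screen, cut at about 38% in these data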
Hits are given with their value; 0 = inactive; - = no result shown; ! = repeats disagree.

SMILES	SRC2 inh	NR2F2 inh	NCOA3 inh	NCOA1 inh	NR5A2 inv ag	Gal4-VP16 ctr	NR2F2 inh conf
Cc1ccc(-c2nc3cc(N)ccc3o2)cc1Br	0	0	0	0	0	-	-
COc1ccc(N2CCN(C(=O)CSc3nnc4n3C(C)(C)Cc3ccccc3-4)CC2)cc1	0	0	0	0	0	-	-
COC(=O)C12OCC34C(CC5C(C)=C(O)C(=O)CC5(C)C3C(O)C1O)OC(=O)C(OC(=O)C=C(C)C)C24 (stereo unspecified)	83	93	94	96	97	0	86
COC(=O)[C@H](CC(C)C)N(CCCc1cn(CC2CCCCC2)nn1)S(=O)(=O)c1ccc(F)cc1Br	0	0	-	-	-	-	-
COCC1CCCN(C(=O)c2cc(COc3ccc4ncccc4c3)on2)C1 (stereo unspecified)	0	67	0	0	0	0	60
Fc1ccccc1Cn1ccc2ccc(-c3ccc4ccn(Cc5ccccc5F)c4c3)cc21	0	0	-	-	-	-	-
O=C(NCCc1ccccc1)OCc1cn(Cc2cc(F)cc(F)c2)nn1	0	0	-	-	-	-	-
O=C(NCCc1ccccc1)OCc1cn(-c2c(F)cccc2F)nn1	0	0	-	-	-	-	-
COc1ccc(CC(=O)OCC(=O)NC2CCCC(C)C2C)cc1OC (stereo unspecified)	0	50	0	0	0	0	0
O=NN(CCc1ccncc1)c1ccc(OCc2ccccc2)cc1	0	51	0	0	0	0	45
CCc1ccc(/C=C/c2c[nH]c3ccccc23)[n+](CC)c1	0	40.3	0	0	0	0	38.4
CC(=O)c1c(C(C)=O)c(C)n(Cc2ccc(Cl)cc2)c1C	0	43	0	0	0	0	0
CCOC(=O)Cc1ccc(NC(=O)c2ccc(C(C)(C)C)cc2)cc1	78	58	0	0	0	46	53
Cc1oc(-c2ccc(Cl)cc2)nc1CN1CCCC(C(=O)NC2CC2)C1 (stereo unspecified)	0	0	0	0	0	-	-
O=C(Nc1nc(-c2ccc3ccccc3c2)cs1)C1CCN(S(=O)(=O)c2cccs2)CC1	0	0	0	0	0	-	-
CC[n+]1ccccc1/C=C/c1ccc(N(C)C)cc1	0	66.0	0	0	0	0	50.1
COc1ccc2c(C=O)c[nH]c2c1	0	0	0	0	0	-	-
O=C1C(NC(=O)N2c3ccccc3C=Cc3ccccc32)CCCCN1Cc1cccc(Cl)c1 (stereo unspecified)	0	0	-	-	-	-	-
CC1=C(C(=O)OCc2ccc3c(c2)OCO3)C(c2ccc(F)cc2)NC(=O)N1 (stereo unspecified)	0	38	0	74	0	23	0
COc1ccc2c(c1)N(C)/C(=C/c1cccc[n+]1C)S2	0	56	0	0	0	0	0
CCOC(=O)[C@@]12CCC3=C1N(CCC3)C(=O)[C@H](CC(=O)NCc1cccc3ccccc13)C2	0	0	-	-	-	-	-
CCn1cc(C(=O)NCc2cccc(F)c2)c(=O)c2cc(F)c(N3CCN(C(=O)c4ccco4)CC3)cc21	0	38.3	0	0	0	0	0
COc1ccc(CCN2C(=O)CSC2c2ccc(OC)c(OC)c2)cc1OC (stereo unspecified)	0	0	0	0	0	-	-
Cc1cc(C)cc(C(=O)OCCN2CCN(C3CN(Cc4cn(Cc5ccccc5F)nn4)S(=O)(=O)C3)CC2)c1 (stereo unspecified)	0	49	-	-	-	0	0
CC(C)(C)OC(=O)NC(Cc1ccccc1)C1CC(C#N)C(=O)O1 (stereo unspecified)	-	0	-	-	-	-	-
SMILES	SRC2 inh	NR2F2 inh	NCOA3 inh	NCOA1 inh	NR5A2 inv ag	Gal4-VP16 ctr	NR2F2 inh conf
CCN(CC)c1c2c(nc3ncnn13)CCCC2	0	0	-	-	-	-	-
CCn1cc(CN(C)S(=O)(=O)c2ccc3ccccc3c2)c(C)n1	0	51	0	0	0	0	51
Cc1ccc2nc(NC(=O)C3CCN(S(=O)(=O)c4cccs4)CC3)sc2c1	0	57	0	0	0	0	0
COc1ccc(S(=O)(=O)NCc2ccncc2)cc1NC(=O)c1ccccc1	0	0	0	0	0	-	-
CCOC(=O)c1cnc(-n2nc(C)cc2C)nc1NCCc1ccccc1	0	48.0	0	0	0	0	0
COC(=O)c1cc2c(c3c4cc(F)ccc4n(S(=O)(=O)c4ccccc4)c13)C(=O)N(Cc1ccccc1)C2	0	0	-	-	-	-	-
Cc1cc(Oc2cccnc2)ccc1NC(=O)Cc1c(C)[nH]c2ccccc12	0	0	-	-	-	-	-
CCc1ccc(NC(=O)C2=CC(c3ccc(OC)c(OC)c3)=NS(=O)(=O)N2C)cc1	0	38	0	0	0	0	0
O=C(Nc1cccc(S(=O)(=O)NC2=NCCCCC2)c1)c1ccc(Cl)cc1	0	43.2	0	0	0	0	0
CN(C(=O)C(C)(C)C)c1ccc(OCC(=O)N2CCc3ccccc3C2)cc1	0	48	0	0	0	0	48
CC(=O)/C=C1/C(=O)Nc2ccccc21	0	0	0	0	0	-	-
O=C(Nc1cccc(S(=O)(=O)N2CCCC2)c1)c1ccc2c(=O)n3c(nc2c1)CCCCC3	0	0	0	0	0	-	-
CC(C)(C)C(=O)CSc1nnc(SCc2cccc3ccccc23)s1	0	0	-	-	-	-	-
Cc1csc2ncnc(N3CCN(C(=O)Nc4ccc(OC(F)(F)F)cc4)CC3)c12	0	38.9	0	0	0	0	0
NC(=O)c1cc([N+](=O)[O-])ccc1NCc1ccc(N)cc1	73.0	52.2	0	0	0	64.2	49.6
C[C@@H]1C[C@@H]2O[C@H]2CCCCC(=O)Cc2cc(O)cc(O)c2C(=O)O1	0	63	-	-	-	59	65
N#CCC[C@@H]1CC[C@]2(CCCN(C(=O)C3CCCC3)C2)O1	0	0	-	-	-	-	-
Cc1ccc(NC(=O)C2CCN(c3nnc(-n4cccc4)s3)CC2)c(C)c1	0	0	-	-	-	-	-
CC(=O)c1sc(Nc2nc3ccc(F)cc3s2)nc1C	0	0	0	0	0	-	-
C/C(CCC12CC3CC(CC(C3)C1)C2)=N\NC(N)=S	0	0	0	0	0	-	-
S=C(Nc1ccccc1)Nc1ccc(OCc2ccc(Cl)cc2Cl)cc1	81.7	75.7	0	0	0	69.7	70.5
CCCCCCCCCCCCCCCCn1cc[n+](C)c1	0	47.1	0	0	0	0	49.0
